# Test system: PPARg homodimer (NR concentration 180 nM)
# Assay: PBM binding z-score (relative to random genomic background probes); higher = stronger binding; sequences stand for … in GC…GCGATTGACAGCGTAGAATGAAGG
# How it was run: (§1)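 On custom Agilent 4×180K arrays, double-stranded probes with 34-nt variable regions carried direct-repeat seeds, single-nucleotide variants, half-site ablations or random human genomic background. Ligand-free nuclear receptor dimers were applied for 1 h, and binding was read with antibodies against each partner (one per run). Binding z-scores come from regression-normalized fluorescence, with the random background probes as reference.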
row,Sequence,PBM binding z-score
1,CCTTACGGGTCACTCCAGGTTATAGCATCGGAGT,1.64
2,TTGCCTAGGTCATGGGCCAGTATACCACGCGAAC,0.932
3,TCTTGTAGATCAATGGTTAAGAAAGCCGAAGCCT,-0.106
4,CCGACTGGGGCATAAGGTTACCCTAAGCCAGCCC,-0.0921
5,CCTTACTGGTCACTCCAGGTTATAGCATCGGAGT,0.774
6,ATCTCTAGGTCACCAAGTTCAGTGAATGCCGAAC,3.74
7,AGAACGAGGGCAATGAGTTGTTAGCACGGGTGGC,-0.355
8,GCTGCTACGTCAGGTTGGTCAGCTAACGGGTACG,-0.583
9,TAGCCTAGGTCAGACCGGGCCAGTATACGCTATA,0.235
10,CCGAGTAGGTTATGGGGCACTCAGGCAACGGTGA,0.446
11,GCTTACGGGTCAAAGGTGATAGCATGAATAGAAT,2.81
12,CCTACTGGGCCAAACAGGTCATTGATGCCGATAA,1.42
13,ATATGTAGGTTATGGGGTCATTCAGTTTGCGCAT,3.35
14,ATCGAAAGGTCGTGAGGTTAGTATACAGAAAGGC,2.32
15,GCGACTGGGGCAAAGCAGGTTTCCATAAGGTTGG,-0.0282
16,CCTACTAGGCCAAAAAGGTCATTGATGCCGATAA,2.71
17,GCTGCTAGGTCAACTGTTGGTCAGCTAAAGCTCG,1.68
18,AGAACGAGGGCACGTTGAGTTGATAGCAGAGTAG,0.701
19,CGTCCAGGGTCAAAGGTCAGTGAAGAGATGACGG,3.17
20,ATCACTAGGTAAAAGTTCAGTGAATCCCGAGGAT,1.02

row,Sequence,PBM binding z-score
1,CCAGATAGGTGAGAAGGTAACTCAGCCTCGATTA,1.05
2,ACTATTAGTTAACTTAGGGCAACCGATACGACGC,0.328
3,AGTCAAAGTTAACTAGGTAACGTAAGATTCAGCT,0.27
4,TCTTGTAGATCAAGCAGGTTAAGACAGCCTGAGT,-0.449
5,GCTAGTTGGTAAGTAAAAGGTCACACACCGGTCG,5.08
6,CGAACTAGGTCATTGACAGGACAGTGAGTAGTAA,1.63
7,TCTTGTAGATCAATAGAGGTCAAGAAAGTGCGCT,1.79
8,ACTAACAGGCCAAGTTTGGGTCACTCAAACAAAG,0.38
9,TCTATTAGTTGAAGGGCAAACGACGAGTCCGTTT,1.18
10,GCTAGGTGGTCAGTAAAAGGTCACACACCGGTCG,4.93
11,ATCTCTAGGTAACAAGTACAGTGAAAGAGAGGAC,0.76
12,ATCTCTAGGTAAAAGCTCAGTGAATCCCGAGGAT,-0.0545
13,TTACCAAGGTGCAGGTCGTTGATCCCTCTGTAGA,-0.014
14,AGACTGAGGTTATACGTAGATCAGGGAAGAAAGT,0.623
15,CAAACTAGGTCAGAGGTCAAAGTCGAGCCAACCA,5.7
16,GCGCGGAGGACAAGGTCAGAGCTTTGTCCGTAGA,0.0737
17,TCTCGGAGGACACGAAAGGTCAGGGCTCGACATC,2.95
18,TATGCAGGGTCAAAGGCCAGAGTACGAATGTCGA,2.29
19,CCTAATGGGCCAAGGTCATTGATCAGTCAAAGCA,2.49
20,AGAACGAGGGCACGCGGAGTTGATAGCAGAGTAG,0.0413

# Test system: PXR:RXRa (NR concentration 270 nM, RXRa partner concentration 90 nM)
# Assay: as above
# How it was run: as §1
row,Sequence,PBM binding z-score
1,CCTTACGGGTCACTCCAGGTTATAGCATCGGAGT,4.79
2,TTGCCTAGGTCATGGGCCAGTATACCACGCGAAC,1.95
3,TCTTGTAGATCAATGGTTAAGAAAGCCGAAGCCT,0.039
4,CCGACTGGGGCATAAGGTTACCCTAAGCCAGCCC,0.213
5,CCTTACTGGTCACTCCAGGTTATAGCATCGGAGT,0.989
6,ATCTCTAGGTCACCAAGTTCAGTGAATGCCGAAC,5.68
7,AGAACGAGGGCAATGAGTTGTTAGCACGGGTGGC,0.859
8,GCTGCTACGTCAGGTTGGTCAGCTAACGGGTACG,-0.691
9,TAGCCTAGGTCAGACCGGGCCAGTATACGCTATA,0.913
10,CCGAGTAGGTTATGGGGCACTCAGGCAACGGTGA,-0.0743
11,GCTTACGGGTCAAAGGTGATAGCATGAATAGAAT,4.78
12,CCTACTGGGCCAAACAGGTCATTGATGCCGATAA,1.37
13,ATATGTAGGTTATGGGGTCATTCAGTTTGCGCAT,6.12
14,ATCGAAAGGTCGTGAGGTTAGTATACAGAAAGGC,3.74
15,GCGACTGGGGCAAAGCAGGTTTCCATAAGGTTGG,-0.473
16,CCTACTAGGCCAAAAAGGTCATTGATGCCGATAA,4.88
17,GCTGCTAGGTCAACTGTTGGTCAGCTAAAGCTCG,1.48
18,AGAACGAGGGCACGTTGAGTTGATAGCAGAGTAG,1.33
19,CGTCCAGGGTCAAAGGTCAGTGAAGAGATGACGG,6.94
20,ATCACTAGGTAAAAGTTCAGTGAATCCCGAGGAT,2.08

row,Sequence,PBM binding z-score
1,CCAGATAGGTGAGAAGGTAACTCAGCCTCGATTA,0.0792
2,ACTATTAGTTAACTTAGGGCAACCGATACGACGC,0.418
3,AGTCAAAGTTAACTAGGTAACGTAAGATTCAGCT,-0.0411
4,TCTTGTAGATCAAGCAGGTTAAGACAGCCTGAGT,0.414
5,GCTAGTTGGTAAGTAAAAGGTCACACACCGGTCG,5.18
6,CGAACTAGGTCATTGACAGGACAGTGAGTAGTAA,1.38
7,TCTTGTAGATCAATAGAGGTCAAGAAAGTGCGCT,5.53
8,ACTAACAGGCCAAGTTTGGGTCACTCAAACAAAG,0.912
9,TCTATTAGTTGAAGGGCAAACGACGAGTCCGTTT,1.25
10,GCTAGGTGGTCAGTAAAAGGTCACACACCGGTCG,5.02
11,ATCTCTAGGTAACAAGTACAGTGAAAGAGAGGAC,0.221
12,ATCTCTAGGTAAAAGCTCAGTGAATCCCGAGGAT,-0.626
13,TTACCAAGGTGCAGGTCGTTGATCCCTCTGTAGA,0.4
14,AGACTGAGGTTATACGTAGATCAGGGAAGAAAGT,1.09
15,CAAACTAGGTCAGAGGTCAAAGTCGAGCCAACCA,6.37
16,GCGCGGAGGACAAGGTCAGAGCTTTGTCCGTAGA,1.5
17,TCTCGGAGGACACGAAAGGTCAGGGCTCGACATC,4.44
18,TATGCAGGGTCAAAGGCCAGAGTACGAATGTCGA,4.49
19,CCTAATGGGCCAAGGTCATTGATCAGTCAAAGCA,3.83
20,AGAACGAGGGCACGCGGAGTTGATAGCAGAGTAG,1.45

# — the supplement of paper PMC6555819
